Results on 15 compounds are retold here after PubChem BioAssay (NCI).

This is part of a sample that, as a whole, favours compounds with a hit. Of some 83,000 tested, about 20% had one in any assay.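 A percent growth of 40 corresponds to 60% growth inhibition; 0 means no net growth; -100 means all cells died. Active threshold: below 10.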 Values without a mark were called inactive. Activity calls are given as the source filed them.

Some test systems named below: NCI-H23 lung; NCI-H226 lung; HOP-62 NSCLC; NCI-H460 lung; HOP-92 NSCLC; NCI-H522 lung; A549/ATCC NSCLC; 786-0 renal; COLO 205 colon; NCI-H322M lung.
What all share (assay): NCI-60 one-dose screen, 48 h (100 = growth as untreated, 0 = no growth, -100 = all killed)
Holding throughout (details): 10 µM unless noted

Turning to `C[C@H](Nc1nc(NCCc2ccccc2)nc2ccccc12)c1ccccc1`, the growth in the experiment on NCI-H23 lung is -85.2% (active); with NCI-H226 lung, -80.4% (active); with HOP-62 NSCLC, -90.3% (active); in the experiment on NCI-H460 lung, -75.3% (active); in the experiment with HOP-92 NSCLC it was -81.1% (active); with NCI-H522 lung it was -82.9% (active). Moreover, the growth in the experiment on A549/ATCC NSCLC is -33.2% (active); with 786-0 renal, -87.3% (active); with COLO 205 colon, -93.7% (active).

As to `Cn1cc(-c2cc3nc(-c4cn(C)c5ncccc45)cc(N)n3n2)c2cc(Cl)ccc21`, the growth in the experiment on NCI-H23 lung is -66.6% (active); with NCI-H226 lung, 1.56% (active); in the experiment on NCI-H322M lung, -19.8% (active); with HOP-62 NSCLC, -94.2% (active); in the experiment on NCI-H522 lung, -85.1% (active); with A549/ATCC NSCLC, -4.13% (active). The results for the growth in the experiment with 786-0 renal and in the experiment on COLO 205 colon were -90.4% (active) and -93.7% (active), respectively.

As to `CCC(C)(C)c1ccc(OCCCCCCN2CCN(c3ccncc3)CC2)cc1`, the growth in the experiment on NCI-H23 lung was 1.24% (active); with NCI-H226 lung it was 35.6%; in the experiment with HOP-62 NSCLC, 35.1%; with NCI-H460 lung, -29.7% (active); in the experiment with HOP-92 NSCLC it was -27.8% (active); with NCI-H522 lung it was 8.93% (active). Besides, the growth was 32.8% in the experiment with A549/ATCC NSCLC and -79% (active) in the experiment on 786-0 renal.

With `CCCCCCCCc1ccc(C(=O)Nc2cccc(P(=O)(O)O)c2)cc1`, the growth with NCI-H23 lung was 96.7%; with NCI-H226 lung it was 97.4%; in the experiment with NCI-H322M lung, 103%; in the experiment on HOP-62 NSCLC, 111%; in the experiment with HOP-92 NSCLC, 114%; with NCI-H522 lung it was 112%. In addition, the growth in the experiment on A549/ATCC NSCLC was 99.9%; with 786-0 renal, 104%; with COLO 205 colon it was 113%.

Turning to `CC(=O)Nc1cccc(Nc2nc(N[C@H]3CCCc4ccccc43)c3ccccc3n2)c1`, the growth in the experiment with NCI-H23 lung was 104%; with NCI-H322M lung it was 103%; in the experiment with HOP-62 NSCLC, 102%; with NCI-H460 lung, 104%; with HOP-92 NSCLC it was 110%; in the experiment with NCI-H522 lung, 97.5%. Further, the growth with A549/ATCC NSCLC was 104%; in the experiment on 786-0 renal, 106%; in the experiment on COLO 205 colon, 109%.

Regarding `CC12CC[C@@H]3[C@]4(C)COC(c5cn[nH]c5-c5ccc(Cl)cc5)O[C@@H]4CC[C@@]3(C)[C@@H]1CC(C1=CCOC1=O)O2` (stereo not given in full), the growth is 51.9% in the experiment with NCI-H23 lung; 45.5% in the experiment with NCI-H226 lung; 62.7% in the experiment on HOP-62 NSCLC; 29.8% in the experiment on NCI-H460 lung; 20.9% in the experiment on NCI-H522 lung; 34% in the experiment on A549/ATCC NSCLC. In addition, the values for the growth in the experiment with 786-0 renal and in the experiment on COLO 205 colon were 57.1% and 10.3%, respectively.

With `O=C(Cn1nc(-c2ccccc2)ccc1=O)N/N=C/c1ccc(N2CCOCC2)cc1`, the growth with NCI-H23 lung was 100%; in the experiment on NCI-H226 lung, 89.7%; in the experiment with HOP-62 NSCLC, 96%; with NCI-H460 lung it was 99.5%; with NCI-H522 lung, 89.4%; in the experiment on A549/ATCC NSCLC, 94.9%. The values for the growth with 786-0 renal and in the experiment on COLO 205 colon were 97.7% and 113%, respectively.

For `N#Cc1cnn(C(=O)c2ccccc2Br)c1NC(=O)c1ccc(Br)cc1Cl`, the growth in the experiment with NCI-H23 lung is 104%; in the experiment with NCI-H322M lung it was 100%; in the experiment on HOP-62 NSCLC, 97.9%; in the experiment on NCI-H460 lung, 105%; in the experiment on HOP-92 NSCLC, 111%; in the experiment on NCI-H522 lung it was 102%. The growth with A549/ATCC NSCLC is 93.9%; in the experiment on 786-0 renal, 95.8%; in the experiment on COLO 205 colon, 102%.

For the compound `CC(/C=C1\SC(=S)N(CCCC(=O)NC(CC(C)C)C(=O)O)C1=O)=C\c1ccccc1` (stereo not given), the growth in the experiment with NCI-H23 lung is 96.5%; with NCI-H322M lung, 92.8%; with HOP-62 NSCLC, 110%; in the experiment on NCI-H460 lung, 99.8%; with HOP-92 NSCLC, 7.81% (active); in the experiment on NCI-H522 lung it was 84.2%. Moreover, the growth in the experiment on A549/ATCC NSCLC is 89.8%; with 786-0 renal, 93.4%.

Take `CCS(=O)(=O)N1CCCC(C(=O)Nc2nc3ccc(NC(=O)c4ccc(F)c(OC)c4F)cc3s2)C1` (stereo not given): the growth is 47.5% in the experiment with NCI-H23 lung; 82.3% in the experiment with NCI-H322M lung; 80.6% in the experiment with HOP-62 NSCLC; 62.5% in the experiment on NCI-H460 lung; 52% in the experiment on NCI-H522 lung; 77.4% in the experiment on A549/ATCC NSCLC. Besides, the growth with 786-0 renal is 58.1%; with COLO 205 colon it was 54.3%.

For the compound `C=C1CC[C@@H]2[C@]3(C)COC(c4cn[nH]c4-c4cccc(Cl)c4)O[C@@H]3CC[C@@]2(C)[C@@H]1C/C=C1/C(=O)OCC1O` (stereo not given in full), the growth in the experiment with NCI-H23 lung is -79.8% (active); in the experiment with NCI-H322M lung, 37.9%; in the experiment on HOP-62 NSCLC it was 0.166% (active); with NCI-H460 lung, -3.88% (active); in the experiment with NCI-H522 lung, -60% (active); in the experiment with A549/ATCC NSCLC, -19.2% (active). The growth is -92.7% (active) in the experiment on 786-0 renal and -35% (active) in the experiment with COLO 205 colon.

For `CCCCCCn1c(O)c(N=Nc2nc(-c3cc4ccccc4oc3=O)cs2)c2ccccc21`, the growth is -20.9% (active) in the experiment on NCI-H23 lung; 53.1% in the experiment on NCI-H322M lung; 39.9% in the experiment on HOP-62 NSCLC; 5.99% (active) in the experiment on NCI-H460 lung; -21.8% (active) in the experiment on NCI-H522 lung; -16.6% (active) in the experiment with A549/ATCC NSCLC. Further, the growth with 786-0 renal was -64.8% (active); in the experiment with COLO 205 colon, 4.61% (active).

As for `C=C1CC[C@@H]2[C@]3(C)COC(c4ccccc4)O[C@@H]3CC[C@@]2(C)[C@@H]1C/C=C1/C(=O)OCC1OC(C)=O` (stereo not given in full), the growth in the experiment with NCI-H23 lung is -18.5% (active); in the experiment on NCI-H322M lung it was 62.1%; in the experiment on HOP-62 NSCLC, -27.7% (active); with NCI-H460 lung, 15.1%; in the experiment on HOP-92 NSCLC, -36.3% (active); with NCI-H522 lung, -90.2% (active). Besides, the results for the growth with A549/ATCC NSCLC, in the experiment on 786-0 renal and with COLO 205 colon were 9.46% (active), -95.6% (active) and -76.4% (active), respectively.

With `CN(C)c1nc(NCCNS(=O)(=O)c2ccc(C(=O)/C=C/c3ccc(F)cc3)cc2)nc(Nc2ccc(F)cc2)n1`, the growth with NCI-H23 lung was -84% (active); with NCI-H226 lung, -74.4% (active); with HOP-62 NSCLC, -71.2% (active); with NCI-H460 lung, -75.2% (active); with NCI-H522 lung, -96.1% (active); in the experiment on A549/ATCC NSCLC it was -56.4% (active). The growth is -85.6% (active) in the experiment with 786-0 renal and -85.7% (active) in the experiment with COLO 205 colon.

Consider `CN1CCN(c2ccc(C(=O)/C=C/c3ccc(Br)cc3)cc2)CC1`, for which the growth is 52.4% in the experiment with NCI-H23 lung; 12.6% with NCI-H226 lung; 22.1% in the experiment on HOP-62 NSCLC; 64.4% in the experiment with NCI-H460 lung; 13.2% with HOP-92 NSCLC; 7.46% (active) with A549/ATCC NSCLC. For the same compound, the growth was 19.5% with 786-0 renal and -14.7% (active) in the experiment with COLO 205 colon.
